The record followed here is PubChem BioAssay AID1002 (National Center for Advancing Translational Sciences (NCATS), 2008).

Active and inactive are the calls of the source.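 How the source made its calls: active means compound given an inhibitor call from its dose-response curve against AmpC beta-lactamase with detergent added; inactive means the rest.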

Beta-lactamase (Escherichia coli (strain K12)), sequence (P00811 whole entry, looked up): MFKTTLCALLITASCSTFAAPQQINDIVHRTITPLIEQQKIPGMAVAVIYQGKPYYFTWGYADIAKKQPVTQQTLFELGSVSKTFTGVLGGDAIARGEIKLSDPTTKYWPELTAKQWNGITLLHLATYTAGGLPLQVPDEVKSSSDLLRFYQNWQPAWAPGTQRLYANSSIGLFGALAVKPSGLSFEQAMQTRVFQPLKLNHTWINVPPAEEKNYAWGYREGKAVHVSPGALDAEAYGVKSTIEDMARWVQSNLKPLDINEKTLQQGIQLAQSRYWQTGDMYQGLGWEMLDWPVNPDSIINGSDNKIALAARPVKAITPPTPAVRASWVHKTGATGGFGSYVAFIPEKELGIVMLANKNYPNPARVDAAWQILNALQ

The assay deals with Beta-lactamase (Escherichia coli (strain K12)) (UniProt P00811). The experiment in a line: Confirmation Concentration-Response Assay for Inhibitors of AmpC Beta-Lactamase (assay with detergent). To be noted: purified AmpC, nitrocefin absorbance 480 nm, 0.01% Triton. The protocol:
NIH Molecular Libraries Screening Centers Network [MLSCN] NIH Chemical Genomics Center [NCGC] MLSCN Grant: MH079825-01 Assay Provider: Shoichet, Brian K. This aggregation profiling approach exploits the sensitivity of aggregate formation to detergent. Inhibition of b-lactamase is measured in the presence and absence of 0.01% Triton X-100 (Feng 2007). This particular assay is a confirmation of previous qHTS (Inglese, 2006), Pubchem AID 584, assay with presence of 0.01% Triton X-100. For a related assay without detergent, see AID 585. Compounds that inhibit only in the absence of detergent are considered likely promiscuous aggregators. In this confirmation assay, AmpC activity was measured by following the absorbance at 480 nm. Nitrocefin is a chromogenic substrate: while nitrocefin is yellow (lmax 390 nm), the product of its hydrolysis is red (lmax 486 nm, 17,000 M-1). AmpC beta-lactamase was provided by Prof Brian Shoichet's lab, UCSF.
Buffer: 1. 20 mM phosphate buffer, pH 7.0, 0.01 % Triton X-100 2. Reagents/Controls. 3. Buffer in row 32 as negative control (no enzyme). 4. 3 nM AmpC final concentration in rows 1-31. Assay Steps: Six uL of reagents were dispensed to 1536-well Greiner black clear bottom plates. Compounds (23 nL) were transferred via Kalypsys PinTool. The plates were incubated for 15 min at room temperature, and then 2 uL of 800 uM solution of nitrocefin was added to start the reaction. The plates were immediately transferred to and read every 20 seconds for 3 minutes on ViewLux (Perkin-Elmer) High-throughput CCD imager using 480 nm absorbance protocol.
In the case of `CCC(C)[C@@H](NC(=O)OC(C)(C)C)c1nnc(S(=O)(=O)Cc2cccc(C)c2)o1` (some centres undefined), the Potency was 10 µM (active).

Consider `CC(C)(C)OC(=O)NCCc1nnc(S(=O)(=O)Cc2ccc(Cl)cc2Cl)o1`, for which the Potency is 0.066 µM (active).

As to `CC(C)(C)OC(=O)N[C@@H](Cc1ccccc1)c1nnc(S(=O)(=O)Cc2ccccc2)o1`, the Potency is 16 µM (active).

Turning to `CC[C@@H](C)[C@H](NC(=O)OC(C)(C)C)c1nnc(S(=O)(=O)Cc2cc(C)ccc2C)o1`, the Potency was 10 µM (active).

In the case of `Cc1ccccc1CS(=O)(=O)c1nnc([C@H](CC(C)C)NC(=O)OC(C)(C)C)o1`, the Potency was 11 µM (active).

`CC(C)C[C@H](N)c1nnc(S(=O)(=O)Cc2cccc(F)c2)o1`: the Potency was 8.6 µM (active).

Turning to `CC(C)(C)OC(=O)N[C@@H](Cc1ccccc1)c1nnc(S(=O)(=O)Cc2cccc(F)c2)o1`, the Potency is 15 µM (active).

Consider `CC(C)[C@H](NC(=O)OC(C)(C)C)c1nnc(S(=O)(=O)Cc2c(F)cccc2Cl)o1`, for which the Potency is 1.8 µM (active).

On to `COC(=O)CS(=O)(=O)c1nnc([C@H](Cc2ccccc2)NC(=O)OC(C)(C)C)o1`, for which the Potency is 9.4 µM (active).
